Assay results taken from PubChem BioAssay (NCATS).
Values joined by “and” are separate entries in the source; they are usually repeats but may differ in a detail not shown here. Equal values may be shown once. Records with an inconclusive call do not appear. Active and inactive are the calls of the source. Calls follow the shape of the dose curve; as a rule, active = well fitted curve in the direction sought with a large enough effect; inconclusive = small, poorly fitted or top-dose-only effect, or another doubt; inactive = no such curve, though single readings can be large; an effect the other way counts as inactive or inconclusive.

Columns and labels:
[1] = system: NIH3T3; assay: qHTS assay to identify novel small-molecules to repurpose for Merkel cell carcinoma treatment (AID 1296009); details: MCC and control cell lines, CellTiter-Glo viability, 72 h; also: nearly all actives have a fitted effect of over 60% in size
Procedure, shortened: (§1)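 Cell viability measured by CellTiter-Glo following 72 hr compound treatment at 37 degree celsius, with NPC and MIPE libraries tested in 8- and 11-point concentration series.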

[2] = system: UISO; assay: as above; details: MCC and control cell lines, CellTiter-Glo viability, 72 h; series mostly up to 46 µM
Procedure, shortened: as §1

[3] = system: WaGa; assay: as above; details: MCC and control cell lines, CellTiter-Glo viability, 72 h; series mostly up to 46 µM
Procedure, shortened: as §1

[4] = system: C33A; assay: Primary qHTS to identify gynecologic anti-cancer compounds using libraries of approved drugs and bioactive compounds (AID 1345084); details: Gynecologic cancer cell panel viability, ATPlite luminescence, 48 h; series mostly up to 57.5 µM; also: nearly all actives have a fitted effect of over 55% in size
Procedure, shortened: (§2)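 ATP-based viability (ATPlite), 1,000 cells/well, 16 h pre-incubation, 48 h compound at 37 C, 5% CO2, 15 min RT before read.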

[5] = system: CAOV3; assay: as above; details: Gynecologic cancer cell panel viability, ATPlite luminescence, 48 h; series mostly up to 57.5 µM
Procedure, shortened: as §2

[6] = system: CASKI; assay: as above; details: Gynecologic cancer cell panel viability, ATPlite luminescence, 48 h; series mostly up to 57.5 µM
Procedure, shortened: as §2

[7] = system: Es-2; assay: as above; details: Gynecologic cancer cell panel viability, ATPlite luminescence, 48 h; series mostly up to 57.5 µM
Procedure, shortened: as §2

[8] = system: HeLa; assay: as above; details: Gynecologic cancer cell panel viability, ATPlite luminescence, 48 h; series mostly up to 57.5 µM
Procedure, shortened: as §2

[9] = system: Hek293T; assay: as above; details: Gynecologic cancer cell panel viability, ATPlite luminescence, 48 h, control line for the selectivity index; series mostly up to 57.5 µM
Procedure, shortened: as §2

[10] = system: JEG-3; assay: as above; details: Gynecologic cancer cell panel viability, ATPlite luminescence, 48 h; series mostly up to 57.5 µM
Procedure, shortened: as §2

[11] = at 44.8 µM (top of the series) unless noted
% is scaled to controls: 0 for no effect and ±100 for the full control effect; potency is read from the fitted curve at half-maximal effect.

CC(C)(N)Cc1ccc(Cl)cc1
inactive: outcome [1, 11] | Potency [2] | Potency [3] | Potency [4] | Potency [5] | Potency [6] | Potency [7] | Potency [8] | Potency [9] | Potency [10]

C#CCN(C)[C@H](C)Cc1ccccc1
inactive: outcome [1, 11] | Potency [2] | Potency [3] | Potency [4] | Potency [5] | Potency [6] | Potency [7] | Potency [8] | Potency [9]

CCCC(C)(COC(N)=O)COC(=O)NC(C)C (stereo unspecified)
inactive: outcome [1, 11] | Potency [2] | Potency [3] | Potency [4] | Potency [5] | Potency [6] | Potency [7] | Potency [8] | Potency [9]

CC1OC(C)OC(C)O1 (stereo unspecified)
inactive: outcome [1, 11] | Potency [2] | Potency [3] | Potency [4] | Potency [5] | Potency [6] | Potency [7] | Potency [8] | Potency [9]

CCN(C(C)=O)c1cccc(-c2ccnc3c(C#N)cnn23)c1
inactive: outcome [1, 11] | Potency [2] | Potency [3] | Potency [4] | Potency [5] | Potency [6] | Potency [7] | Potency [8] | Potency [9] | Potency [10]

CC(C)(C)CC(C)(C)c1ccc(O)cc1
inactive: outcome [1, 11] | Potency [2] | Potency [4] | Potency [5] | Potency [6] | Potency [7] | Potency [8] | Potency [9] | Potency [10]
active: Potency [3] 34.4 µM

C[C@@H]1O[C@@H](O[C@H]2C[C@@H](O)[C@]3(CO)[C@H]4[C@H](O)C[C@]5(C)[C@@H](C6=CC(=O)OC6)CC[C@]5(O)[C@@H]4CC[C@]3(O)C2)[C@H](O)[C@H](O)[C@H]1O
active: Potency [2] 83.3 nM and 59.6 nM | Potency [3] 66.2 nM and 59.6 nM | Potency [4] 100 nM and 126 nM | Potency [5] 251 nM and 199 nM | Potency [6] 562 nM and 794 nM | Potency [7] 316 nM and 141 nM | Potency [8] 224 nM and 158 nM | Potency [9] 282 nM and 178 nM
inactive: outcome ([1]; at 17.4 µM (top of the series)) | outcome ([1]; at 44.8 µM (top of the series))

Cn1cc(C2=C(c3cn(C4CCN(Cc5ccccn5)CC4)c4ccccc34)C(=O)NC2=O)c2ccccc21
inactive: outcome [1, 11] | Potency [2] | Potency [3] | Potency [4] | Potency [5] | Potency [6] | Potency [7] | Potency [8] | Potency [9]

CNCC(O)c1ccc(O)cc1 (stereo unspecified)
inactive: outcome [1, 11] | Potency [2] | Potency [3] | Potency [4] | Potency [5] | Potency [6] | Potency [7] | Potency [8] | Potency [9] | Potency [10]

CC(=O)[C@H]1CC[C@H]2[C@@H]3CC[C@H]4C[C@](C)(O)CC[C@]4(C)[C@H]3CC[C@]12C
inactive: outcome [1, 11] | Potency [2] | Potency [3] | Potency [4] | Potency [5] | Potency [6] | Potency [7] | Potency [8] | Potency [9]

CC(C)=CC1C(C(=O)OCc2cccc(Oc3ccccc3)c2)C1(C)C (stereo unspecified)
inactive: outcome [1, 11] | Potency [2] | Potency [3] | Potency [4] | Potency [5] | Potency [6] | Potency [7] | Potency [8] | Potency [9]

C=C1CC[C@@]2(O)[C@H]3Cc4ccc(O)c5c4[C@@]2(CCN3CC2CC2)[C@H]1O5
inactive: outcome [1, 11] | Potency [2] | Potency [3] | Potency [4] | Potency [5] | Potency [6] | Potency [7] | Potency [8] | Potency [9]

CCC(C(N)=O)N1CCCC1=O (stereo unspecified)
inactive: outcome [1, 11] | Potency [2] | Potency [3] | Potency [4] | Potency [5] | Potency [6] | Potency [7] | Potency [8] | Potency [9] | Potency [10]

O=[N+]([O-])c1cc([As](=O)(O)O)ccc1O
inactive: outcome [1, 11] | Potency [2] | Potency [3] | Potency [4] | Potency [5] | Potency [6] | Potency [7] | Potency [8] | Potency [9] | Potency [10]

Cc1cc(SCc2sc(-c3ccc(C(F)(F)F)c(F)c3)nc2C)ccc1OCC(=O)O
inactive: outcome [1, 11] | Potency [2] | Potency [3] | Potency [4] | Potency [5] | Potency [6] | Potency [7] | Potency [8] | Potency [9]

Cc1ccc(S(=O)(=O)N[C@@H](CCCCN)C(=O)CCl)cc1
inactive: outcome [1, 11] | Potency [2] | Potency [3] | Potency [4] | Potency [5] | Potency [6] | Potency [7] | Potency [8] | Potency [9] | Potency [10]

NCC(CC(=O)O)c1ccc(Cl)cc1 (stereo unspecified)
inactive: activity change, negative = cytotoxicity [2] -4.03% [at 0.597 µM] | activity change, negative = cytotoxicity [3] -6.81% [at 0.597 µM] | activity change, negative = cytotoxicity [4] 1.19% [at 0.462 µM] | activity change, negative = cytotoxicity [5] 8.76% [at 0.462 µM] | activity change, negative = cytotoxicity [6] 17.3% [at 0.462 µM] | activity change, negative = cytotoxicity [7] 4.42% [at 0.462 µM] | activity change, negative = cytotoxicity [8] 8.44% [at 0.462 µM] | activity change, negative = cytotoxicity [9] -3.58% [at 0.462 µM] | activity change, negative = cytotoxicity [10] -6.96% [at 0.462 µM]

C[C@]12CCC(=O)C(O)=C1CC[C@@H]1[C@@H]2CC[C@]2(C)C(=O)CC[C@@H]12
inactive: Potency [2] | Potency [3] | Potency [4] | Potency [5] | Potency [6] | Potency [7] | Potency [8] | Potency [9]

CC(=O)Nc1cc([As](=O)(O)O)ccc1O
inactive: outcome [1, 11] | Potency [2] | Potency [3] | Potency [4] | Potency [5] | Potency [6] | Potency [7] | Potency [8] | Potency [10]

Cc1cccc(C)c1NC(=O)CN1CCCC1=O
inactive: Potency [2] | Potency [3] | Potency [4] | Potency [5] | Potency [6] | Potency [7] | Potency [8] | Potency [9]
